Data on 39 compounds can be found in PubChem BioAssay.

Activity calls are given as the source filed them.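 How the source made its calls: active means primary screen hit whose fluorescence ratio, in both repeats, exceeds the weak agonist control mean by 3 SD; inactive means the rest.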

This test relates to TRPC4 (transient receptor potential cation channel C4 beta), mouse. Kind of test: potentiation of DAMGO EC20 TRPC4 response – cell-based, second round, Fluo-4, HEK293 TRPC4beta/mu-opioid, 1 µM, confirmation (AID 2554). As to conditions: DAMGO EC20, Fluo-4 calcium flux, at 1 µM; stronger effect = higher value. Background: Calcium flux is commonly read through the fluorescence of an indicator in the cells.
With `Fc1ccc(-c2nnc(CN3CCN(c4ncc(C(F)(F)F)cc4Cl)CC3)o2)cc1`, the result was inactive.

For the compound `CCN1CCN(c2ccc(S(=O)(=O)N3CCCCC3)cc2NC(=O)COc2ccccc2)CC1`, the outcome was inactive.

For `CC1CC(C)CN(CCCNC(=O)c2nn(C)c3c2CS(=O)(=O)c2ccccc2-3)C1` (centres undefined), the outcome was inactive.

For `Cc1ccc(/C=N\NC(=O)C2COc3cc4ccccc4cc3O2)o1` (centres undefined), the result was inactive.

For `Cc1cccc(C)c1OCC(O)CN` (centres undefined), the result was inactive.

For `CCn1cc(CN2CCCC(C(=O)Nc3ccc(-c4nc5ccccc5[nH]4)cc3)C2)c(C)n1` (centres undefined), the outcome was inactive.

As for `CC(C)(C)c1cc(Cl)ccc1OCCn1ccnc1`, the outcome was inactive.

`CC(C)c1ccc(NC(=S)N(C)CCc2ccccn2)cc1`: the outcome was inactive.

Take `CCCC(=O)NC(C)C(c1cccs1)N1CCN(c2ccccc2)CC1` (centres undefined): the result was inactive.

In the case of `Cc1ccc2oc(=O)c3cnn(CC(=O)NC4CCN(Cc5ccccc5)CC4)c3c2c1`, the outcome was inactive.

Regarding `O=C(CCc1ccccc1)NNC(=S)NC(=O)c1ccc(Cl)cc1`, the outcome was inactive.

With `C=CCn1c(CCNC(=O)c2ccco2)nc2ccccc21`, the outcome was inactive.

Consider `Cc1sc2nc(CSc3ccccc3)nc(NCCN(C)C)c2c1C`, for which the result was inactive.

As for `O=C(CNS(=O)(=O)c1ccc2ccccc2c1)NCCc1ccccn1`, the outcome was inactive.

As to `COc1ccc(-c2cc(C#N)nc(N3CCNCC3)n2)cc1`, the result was inactive.

Consider `Cc1ccc(C)c(OCCCCn2ccnc2)c1`, for which the outcome was inactive.

Consider `CCCN(CCC)CCNC(=S)Nc1ccc2nc3n(c(=O)c2c1)CCCCC3`, for which the outcome was inactive.

In the case of `Cc1cccc(NC(=S)NCC(c2cccnc2)N(C)C)c1` (centres undefined), the result was inactive.

On to `COc1ccc(/C=C/CN2CCCC(C(=O)c3ccc(OC)c(F)c3)C2)cc1` (centres undefined), for which the result was inactive.

For `Cc1sc2ncnc(NC3CCN(Cc4ccccc4)CC3)c2c1C`, the result was inactive.

In the case of `CCCCN(CC)CCNC(=O)c1cc2c(C)nc3ccccc3c2o1`, the outcome was inactive.

Turning to `O=C(NCCc1ccccn1)c1ccc(OC2CCN(CCc3ccccc3)CC2)cc1`, the outcome was inactive.

`Cc1ccccc1NC(=S)NCCc1ccccn1`: the result was inactive.

`NCCCn1c(C(=O)c2cc(Cl)c(N)c(Cl)c2)c2ccccc2[n+]1[O-]`: the result was inactive.

In the case of `COc1ccc(-c2nn(-c3ccccc3)cc2CNCc2cccnc2)c(F)c1`, the outcome was inactive.

Turning to `Cc1onc(-c2ccccc2)c1C(=O)NC(=S)NNC(=O)c1ccco1`, the outcome was inactive.

Take `COc1ccc(C(CNC(=O)c2ccc(S(=O)(=O)N(C)C)cc2)N(C)C)cc1` (centres undefined): the outcome was inactive.

Consider `CCN1C(=O)c2cccc3c(S(=O)(=O)Nc4ccccc4OC)ccc1c23`, for which the outcome was inactive.

Turning to `CCOC(=O)C1CCCN(C(c2ccccn2)c2c(C)[nH]c3ccccc23)C1` (centres undefined), the outcome was inactive.

As for `COC(=O)c1ccccc1N=Nc1c(N)[nH][nH]c1=O`, the potentiation is 69% (active).

For `COc1ccc(C(CNCC(=O)Nc2ccccc2F)N(C)C)cc1` (centres undefined), the result was inactive.

Turning to `CCOC(=O)C1(CCOc2ccccc2)CCN(Cc2cnc(C)s2)CC1`, the outcome was inactive.

`O=C(c1sc2ccccc2c1Cl)N(Cc1ccco1)C1CCS(=O)(=O)C1` (centres undefined): the outcome was inactive.

Take `CCCCN(C)CCCNC(=O)CN1N=C(c2ccc(Cl)cc2)CCC1=O`: the outcome was inactive.

Consider `CN(C)CCCN(C(=O)c1ccc(C(=O)c2ccccc2)cc1)c1nc2ccc(F)cc2s1`, for which the outcome was inactive.

With `CN(CCc1nc2ccc(Cl)cc2[nH]1)Cc1nc(CC2CC2)no1`, the outcome was inactive.

As for `Fc1ccc(C(c2nnnn2Cc2cccs2)N2CCN(C3CCCCC3)CC2)cc1` (centres undefined), the outcome was inactive.

In the case of `COc1ccc(C2Nc3ccccc3C(=O)N2Cc2ccco2)cc1COc1ccc(NC(C)=O)cc1` (centres undefined), the result was inactive.

Turning to `O=C(NCCCN1CCN(CCCNC(=O)c2ccc3c(c2)OCO3)CC1)c1ccc2c(c1)OCO2`, the result was inactive.
